Laboratory results from the supplement of paper PMC6555819.

tested on: RARb homodimer (NR concentration 270 nM); assay: PBM binding z-score (relative to random genomic background probes); higher = stronger binding; sequences stand for … in GC…GCGATTGACAGCGTAGAATGAAGG
Method in brief: (§1)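 Scanned fluorescence from custom Agilent 4×180K protein-binding microarrays was regression-normalized. Binding z-scores use random background probes as reference. Ligand-free nuclear receptor dimers were incubated on the arrays for 1 h and detected with antibodies against each partner (one per run).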

Sequence	PBM binding z-score
CCGACAGGGGCAAAGGTTACCATACTCAGTACGA	2.32
CGTCAAAGTTCAAGATAACGTAACAGAAAGCAGC	3.44
CTCGAAAGGTCGGTTGAGGTGAGTGTACGGATAA	2.49
GCAGACAGGTGAAACGCAGGTAACGCAGGGTGGC	0.284
AGAATGAGGTTACCAAAGATCACGGAAACGCTTG	1.02
CGAACTAGGTCCTCCAGGACAGTGAATACATTGA	-0.151
TCTTGTAGATCAAGCAGCTTAAGAAAGCCTGAGT	-0.672
TCTAGCAGGGCAGAGGGTCACTCAAGAGGTACGG	2.89
GCTTGTAGATCAAGGTTGAGAAAGACTAAGCTAA	-0.753
AGTCAAAGTTCCGGACGAGGTAACGTAAAGCACG	0.173
CCTTACGGGTCACTCCAGGGTATAGCATCGGAGT	2.55
ACTACTAGTTGAGACGAGGGCAACCGATAGGTTG	1.18
GCTGCTAGGTCAGGGTGGTCAGCTAACGGGTACG	3.07
GCTGTTAGTTGAAAGGGCAACCGAATGATTCTCG	2.03
TGAATGAGGTTAAACATCAGGGAACGTGGCGTCG	0.708
TCGAGTAGGTTAGTGGCATTCAGAATGGCGTCGA	-0.183
CCAACTGGGGCAAGGTTACCATAACGCACAGCCA	1.51
TAGCCTAGGTCATGCGGGCCAGGATAGTGTCGGC	3.1
GCTGCTAGGTCTACTGATGGTCAGCTAAAGCTCG	-0.175
ACAGACAGGAGAGTGAAGGTAACTCAGCTGGACG	0.0737

Sequence	PBM binding z-score
GATACAGGGTCATGGCCAGAGTACGCGTATTGAT	3.44
GCTAGTTGGTCAGCAAAAGGTCACACACCGGTCG	5.34
ATCGAAAGGTCGAGGTGAGTAGAGAGAAAGGGAA	2.81
AGAGTGAGGTTAAGATCAGGGAAACAGAATACAT	1.46
ATCGAAAGGTCGAAGGTGAGTATGCCCACCCGAA	2.54
TCTGCTAGGTAAGTTGGTCAGCTAACGAGCTGCC	-0.545
CGAATGAGGGCATGAGTTGATAGCAAATGCCGAT	0.499
CCTAGCAGGCCAATCTGGGTCACTCTAGGCTTGA	2.09
TCTTGTAGATCTAGCAGGTTAAGAAAGCCTGAGT	0.195
TCTGATAGGTCAGTTGGTCAGCTAACGAGCTGCC	2.94
ACTAGCAGGCCAAGTTTGGGGCACTCAAACAAAG	0.455
TCTATTAGTTGATTAGCGCAACCGAAACAGCGGA	-0.343
TCATATAGGTAAAAGGTGAAAATCGGTGTGGTAA	1.58
CCTTACGGGTCACTGACAGGTTATAGGATTTGGA	3.52
TCATATCGGTAAAGGTGAAAGTCGAACGATATGA	1.32
CCTAGCAGGCCAGGGTCCCTCAAGCATTTCGCTT	-0.427
TCGGCTAGGTCAACGATGGTCAGCTAATCTGCTA	3.12
TTACCAACGTGAAAGGTCGTTGATGCACGCCTTG	1.63
ACAGAGAGGTGATGAAGGTAACTCAGGCTATCAT	0.584
ACTTACGGGTCAACGAGGTTATAGCGCGCGTATA	3.76

tested on: RARg:RXRa (NR concentration 270 nM, RXRa partner concentration 90 nM); assay: as above
Method in brief: as §1

Sequence	PBM binding z-score
CCGACAGGGGCAAAGGTTACCATACTCAGTACGA	3.95
CGTCAAAGTTCAAGATAACGTAACAGAAAGCAGC	5.28
CTCGAAAGGTCGGTTGAGGTGAGTGTACGGATAA	2.68
GCAGACAGGTGAAACGCAGGTAACGCAGGGTGGC	1.13
AGAATGAGGTTACCAAAGATCACGGAAACGCTTG	2.24
CGAACTAGGTCCTCCAGGACAGTGAATACATTGA	0.0122
TCTTGTAGATCAAGCAGCTTAAGAAAGCCTGAGT	-0.336
TCTAGCAGGGCAGAGGGTCACTCAAGAGGTACGG	3.12
GCTTGTAGATCAAGGTTGAGAAAGACTAAGCTAA	-0.343
AGTCAAAGTTCCGGACGAGGTAACGTAAAGCACG	0.181
CCTTACGGGTCACTCCAGGGTATAGCATCGGAGT	4.23
ACTACTAGTTGAGACGAGGGCAACCGATAGGTTG	0.816
GCTGCTAGGTCAGGGTGGTCAGCTAACGGGTACG	2.91
GCTGTTAGTTGAAAGGGCAACCGAATGATTCTCG	1.49
TGAATGAGGTTAAACATCAGGGAACGTGGCGTCG	2.37
TCGAGTAGGTTAGTGGCATTCAGAATGGCGTCGA	-0.478
CCAACTGGGGCAAGGTTACCATAACGCACAGCCA	0.917
TAGCCTAGGTCATGCGGGCCAGGATAGTGTCGGC	3.77
GCTGCTAGGTCTACTGATGGTCAGCTAAAGCTCG	-0.238
ACAGACAGGAGAGTGAAGGTAACTCAGCTGGACG	0.0775

Sequence	PBM binding z-score
GATACAGGGTCATGGCCAGAGTACGCGTATTGAT	5.62
GCTAGTTGGTCAGCAAAAGGTCACACACCGGTCG	5.94
ATCGAAAGGTCGAGGTGAGTAGAGAGAAAGGGAA	4.37
AGAGTGAGGTTAAGATCAGGGAAACAGAATACAT	2.28
ATCGAAAGGTCGAAGGTGAGTATGCCCACCCGAA	4.34
TCTGCTAGGTAAGTTGGTCAGCTAACGAGCTGCC	-0.54
CGAATGAGGGCATGAGTTGATAGCAAATGCCGAT	1.14
CCTAGCAGGCCAATCTGGGTCACTCTAGGCTTGA	0.781
TCTTGTAGATCTAGCAGGTTAAGAAAGCCTGAGT	-0.205
TCTGATAGGTCAGTTGGTCAGCTAACGAGCTGCC	3.32
ACTAGCAGGCCAAGTTTGGGGCACTCAAACAAAG	0.443
TCTATTAGTTGATTAGCGCAACCGAAACAGCGGA	0.177
TCATATAGGTAAAAGGTGAAAATCGGTGTGGTAA	2.04
CCTTACGGGTCACTGACAGGTTATAGGATTTGGA	5.89
TCATATCGGTAAAGGTGAAAGTCGAACGATATGA	1.5
CCTAGCAGGCCAGGGTCCCTCAAGCATTTCGCTT	-0.683
TCGGCTAGGTCAACGATGGTCAGCTAATCTGCTA	4.15
TTACCAACGTGAAAGGTCGTTGATGCACGCCTTG	1.54
ACAGAGAGGTGATGAAGGTAACTCAGGCTATCAT	0.531
ACTTACGGGTCAACGAGGTTATAGCGCGCGTATA	5.67
